Measured values as given in PubChem BioAssay AID652208 (Broad Institute, 2013).
Results with a measured potency or affinity are listed apart. Values without a mark were called inactive.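 The calls were made as follows: active = Loss of cell signal with fitted half-effect dose at or below twice the top valid tested dose; inconclusive = Poor fit, or flat fit from -70 to -30 percent; inactive = Half-effect above limit, rising signal, or flat within 30 percent.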

assay: HEK293T cell cytotoxicity, dose response, cytotoxicity control for HIV Vif inhibitor project, cherry-picks (AID 652208); details: HEK293T viability, CellTiter-Glo luminescence, 24 h; series mostly up to 26 µM; activity change, negative = cytotoxicity: at the top concentration;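 also: 0% = median neutral control wells and -100% = median staurosporine control wells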

| Compound | activity change, negative = cytotoxicity |
| --- | --- |
| O=C(Nc1cccc(-c2cc3ccccc3oc2=O)c1)c1ccc(Br)o1 | 2.79% |
| COc1ccc2c(CC(=O)Nc3ccccc3OC)coc2c1 | -3.21% |
| N#Cc1c(C(F)(F)F)cc(-c2ccco2)nc1SCc1ccncc1 | -16.7% |
| COc1ccc(N=C2NC(=O)S/C2=C\c2ccc(N(C)C)cc2)cc1 | -5.14% |
| CCOC(=O)c1c(NC(=O)CCC(=O)N2CCOCC2)sc2c1CC(C)(C)OC2 | 6.96% |
| Cc1cccc2cc(CN(CC3CCCO3)C(=O)NC3CCCCC3)c(=O)[nH]c12 (configuration not stated) | 6.93% |
| COc1cc(OC)cc(C(=O)N[C@H](C(=O)Nc2ccc3c(c2)OCO3)C(C)C)c1 | 6.27% |
| CC(C)C(=O)N=C1SC2CS(=O)(=O)CC2N1Cc1ccccc1 (configuration not stated) | -10.6% |
| COC(=O)c1sc(-c2ccc(Cl)cc2)cc1NC(=O)CSCC(=O)O | -1.52% |
| COc1ccccc1Nc1nnc(C)c(=O)[nH]1 | -4.17% |
| O=c1[nH]c(=O)n(Cc2ccco2)c2c1C(C(F)(F)F)(C(F)(F)F)N=C(c1ccco1)N2 | -3.38% |
| Cc1ccc(NC(=O)/C=C/c2ccco2)nc1 | -17.1% |
| CCOC(=O)C1CCCN1C(=O)C1(NC(C)=O)CCCC1 (configuration not stated) | 5.09% |
| Cc1ccc(C(=O)NC(CCc2ccccc2)C(=O)O)cc1 (configuration not stated) | 5.87% |
| CCc1ccc(S(=O)(=O)Nc2ccc(-c3ccc4nnc(C)n4n3)cc2)s1 | 5.8% |
| COc1ccccc1C1C2=C(COC2=O)Nc2cc3c(cc21)OCO3 (configuration not stated) | -19.8% |
| COc1ccc(CN(CC(=O)NC2CCCC2)C(=O)CN2C(=O)COc3ccccc32)cc1 | 3.38% |
| COCCNC(=O)c1nn2c(C(F)(F)F)cc(-c3ccccc3)nc2c1Cl | -9.4% |
| C=CCN1C(=O)/C(=C/c2ccc(-c3ccc(F)cc3)o2)SC1=S | -18.7% |

| Compound | activity change, negative = cytotoxicity |
| --- | --- |
| CCNC(=O)[C@H]1O[C@@H](n2cnc3c(N)nc(NCCc4ccc(CCC(=O)O)cc4)nc32)[C@H](O)[C@@H]1O | 4.52% |
| CCOc1ccc(Nc2nc3c(C)cccc3cc2C#N)cc1 | -0.828% |
| O=C(O)c1ccc(-c2nc(-c3cccc(C(F)(F)F)c3)cs2)cc1 | -7.98% |
| OC(CNCc1ccccc1Cl)COc1ccc(F)cc1 (configuration not stated) | -10.6% |
| CCOc1ccc(CC(=O)Nc2sc(Cc3ccccc3)c(C)c2C(N)=O)cc1OCC | -5.74% |
| COc1ccc(-c2cc(C(F)(F)F)n3nc(C(=O)NCc4ccco4)c(Cl)c3n2)cc1 | -23.3% |
| CC1CN(S(=O)(=O)c2cccc(C(=O)N3CCC(C(N)=O)CC3)c2)CC(C)O1 (configuration not stated) | 5.09% |
| Nc1nc(-c2ccc3ccccc3c2)cs1 | 4.51% |
| Cc1ccc(NC(=O)/C=C/C(=O)O)c(NC(=O)c2ccccc2)c1 | 3.16% |
| CC(C)CN(C(=O)COC(=O)CSc1ccccc1)c1c(N)n(Cc2ccccc2)c(=O)[nH]c1=O | -0.439% |
| O=C(O)/C=C/C(=O)Nc1cccc(C(F)(F)F)c1 | 3.54% |
| CC(=O)Nc1ccc(-c2ccnc3c2CC(C(=O)NCc2ccccc2)O3)cc1 (configuration not stated) | -9.05% |
| O=C1S/C(=C/c2ccc(N3CCOCC3)o2)C(=O)N1Cc1c(F)cccc1Cl | -15.8% |
| CCCCN1C(=O)/C(=C/C=C2\Oc3ccccc3N2CC)SC1=S | -20.3% |
| CN(C)c1ccc(/C=C/C(=O)c2ccc3c(c2)OCO3)cc1 | -23.4% |
| CCn1c(CC(=O)Nc2ccccc2)nnc1SCC(=O)Nc1nnc(C)s1 | 4.17% |
| Cc1cc(C(=O)Nc2c(F)c(F)c(F)c(F)c2F)n(-c2ccccc2)n1 | -23.7% |
| COc1ccc(CC(=O)Nc2ccc(-c3noc(-c4cc(OC)c(OC)c(OC)c4)n3)cc2)cc1 | 0.981% |
